Results published in PubChem BioAssay (NCI).
“And” between values parts separate entries of the source, which are not always exact repeats. Equal entries are not always repeated. About 83,000 compounds went through this panel and 20% of them were active in at least one assay; those are over-represented in the sample as a whole.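 Cell lines were cultured in 96-well plates, exposed to a single compound concentration, and assessed for percent growth 48 hours later.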 The source made the active and inactive calls. The calls were made as follows: active = growth percent below 10; inactive = the rest.

Assays:
Assay in all cases: NCI-60 one-dose screen, 48 h (100 = growth as untreated, 0 = no growth, -100 = all killed)
Details in all cases: 10 µM unless noted
[1] = test system: NCI-H23 lung
[2] = test system: NCI-H226 lung
[3] = test system: NCI-H322M lung
[4] = test system: NCI-H460 lung
[5] = test system: HOP-92 NSCLC
[6] = test system: NCI-H522 lung
[7] = test system: A549/ATCC NSCLC
[8] = test system: 786-0 renal
[9] = test system: COLO 205 colon
[10] = test system: DU-145 prostate
[11] = test system: K-562 leukemia
[12] = test system: MALME-3M melanoma
[13] = test system: MDA-MB-231 breast
[14] = test system: RXF 393 renal
[15] = test system: SF-268 CNS
[16] = test system: SF-295 CNS
[17] = test system: SF-539 CNS
[18] = test system: UACC-257 melanoma
[19] = test system: M14 melanoma
[20] = test system: HOP-62 NSCLC

Measured: growth

Cn1c(N)c(N=O)c(=O)n(C)c1=O
inactive: [1] 96.2% | [2] 115% and 104% | [3] 113% and 88.7% | [4] 111% and 102% | [5] 103% | [6] 97% and 73.4% | [7] 106% and 96.8% | [8] 108% and 103% | [9] 107% and 117% | [10] 108% and 102% | [11] 86.8% and 108% | [12] 115% and 90.9% | [13] 108% and 98.7% | [14] 170% and 109% | [15] 94.6% and 90.7% | [16] 105% and 103% | [17] 107% and 100% | [18] 101% | [19] 100% and 96.7%

Cc1cc(-c2ccc(N=Nc3c(C)nn(-c4ccc(S(=O)(=O)O)cc4)c3O)c(C)c2)ccc1N=Nc1ccc(O)c(C(=O)O)c1
inactive: [1] 99.1% | [2] 82.2% | [3] 107% | [4] 109% | [5] 109% | [6] 87.9% | [8] 103% | [9] 94% | [10] 108% | [11] 104% | [12] 111% | [13] 97.2% | [14] 113% | [15] 97.6% | [16] 93.4% | [17] 101% | [18] 101% | [19] 107%

O=C(N=C1C(=O)C2(CCCCC2)C2(N=C(c3ccccc3)OC2=O)C12CCCCC2)c1ccccc1 (stereo not drawn)
inactive: [1] 66.9% | [2] 70.2% | [3] 96% | [4] 69.5% | [5] 41.7% | [6] 37.9% | [8] 77.7% | [9] 94% | [10] 79% | [11] 54.4% | [12] 77.6% | [13] 74.4% | [14] 69.5% | [15] 77.8% | [16] 77.3% | [17] 82.3% | [18] 67.7%
active: [7] 5.7%

CCn1c2ccc(N(C)C)cc2c2cc(N(C)C)ccc21
inactive: [1] 92.1% | [2] 97.4% | [3] 95.2% | [20] 90.2% | [4] 99.8% | [6] 77.3% | [7] 85.7% | [8] 102% | [9] 46.8% | [10] 108% | [11] 90.6% | [12] 111% | [13] 83.8% | [14] 97.3% | [15] 92.8% | [16] 104% | [17] 100% | [18] 93% | [19] 102%

O=C1C=CC[C@H](/C=C/c2ccccc2)O1
64.7% (inactive) and -48.7% (active): [20]
12.2% (inactive) and 7.95% (active): [7]
48.2% (inactive) and -27.8% (active): [8]
active: [4] 4.39% and -32.3% | [10] -3.41% and 0.622% | [15] 7.78% and 7.94% | [16] -0.286% and 0.195%
25.5% (inactive) and 4.12% (active): [3]
13.2% (inactive) and -60.2% (active): [17]
57.9% (inactive) and -70.8% (active): [9]
14.6% (inactive) and -20.2% (active): [11]
29.8% (inactive) and -33% (active): [2]
inactive: [1] 37.8% and 40.7% | [6] 13.9% and 47.5% | [12] 61.9% and 55.5% | [13] 55.6% and 36.6% | [18] 47% and 15.3% | [19] 53.7% and 27.8%

O=C(O)c1cc(=O)[nH]c(=O)[nH]1
inactive: [2] 102% and 95% | [3] 89.8% and 97.5% | [20] 115% and 107% | [4] 111% and 91.4% | [6] 89.7% and 18.9% | [8] 96.5% and 103% | [9] 99.6% and 89.3% | [10] 116% and 104% | [11] 106% and 115% | [12] 89.1% and 116% | [13] 97.2% and 96.3% | [14] 118% | [15] 112% and 100% | [16] 101% and 124% | [17] 104% and 80.5% | [18] 103% | [19] 102% and 111%
104% (inactive) and 4.68% (active): [1]

CCOC(=O)C1=CC(=O)CC(C)(C)O1
inactive: [1] 104% and 107% | [2] 114% and 95.3% | [3] 99.2% and 125% | [20] 109% and 107% | [4] 107% and 109% | [6] 79.7% and 96.2% | [7] 119% and 81.9% | [8] 110% and 116% | [9] 105% and 111% | [10] 123% and 110% | [11] 42% and 104% | [12] 112% and 110% | [13] 114% and 106% | [14] 118% and 114% | [15] 108% and 103% | [16] 125% and 114% | [17] 110% and 109% | [18] 106% and 95.7%

CC(C)(C)OC(=O)NCCc1ccc(N)cc1
inactive: [1] 104% | [2] 94.9% | [3] 103% | [20] 96.1% | [4] 97.4% | [6] 83.5% | [7] 91% | [8] 100% | [9] 110% | [10] 103% | [11] 101% | [12] 95.8% | [13] 85.6% | [14] 115% | [15] 96.3% | [16] 99.2% | [17] 107% | [18] 98.2%

ON=C(C1CCCCC1)C1CCCCC1
inactive: [1] 97.8% | [2] 102% | [3] 93.2% | [20] 99.5% | [4] 108% | [8] 99.9% | [9] 109% | [10] 107% | [11] 108% | [12] 91.9% | [13] 95.3% | [14] 109% | [15] 98.1% | [16] 105% | [17] 96.3% | [18] 99.5% | [19] 109%

COc1cc2oc3cc(=O)cc4oc(-c5ccccc5)cc(c2c2c1CCC(c1ccccc1)O2)c43 (stereo not drawn)
inactive: [1] 87.8% | [2] 64.4% | [3] 101% | [20] 91% | [4] 76.2% | [6] 86.6% | [7] 96.2% | [8] 110% | [9] 98.5% | [10] 79.7% | [11] 42.1% | [12] 117% | [13] 75.8% | [14] 78.6% | [15] 85.1% | [16] 70.5% | [17] 78.7% | [18] 99.9% | [19] 88.2%

COc1ccc2oc3cc(NCCN(C)C)ccc3c(=O)c2c1
inactive: [1] 112% and 83% | [2] 109% and 102% | [3] 76.5% | [20] 88.2% and 54.1% | [4] 97.7% and 61.7% | [6] 65.7% | [7] 95.2% and 73.8% | [8] 103% and 76.9% | [9] 84.3% and 47.7% | [10] 108% and 76.6% | [11] 66.7% and 43.2% | [12] 94.8% and 81.7% | [13] 83.5% and 73.6% | [14] 107% and 92.5% | [15] 104% and 82.7% | [16] 54.7% and 72.1% | [17] 80.7% and 84.2% | [18] 86.9% | [19] 96.5% and 76.7%

COc1ccc2nccc(Cl)c2c1
inactive: [1] 98.4% | [2] 85.1% | [3] 97.1% | [4] 109% | [5] 98.7% | [6] 90.7% | [8] 94.7% | [9] 105% | [10] 101% | [11] 110% | [12] 103% | [13] 102% | [14] 105% | [15] 92.8% | [16] 107% | [17] 104% | [18] 91.9% | [19] 107%

CN(C)C(=N)N=C(N)N
108% (inactive) and -0.171% (active): [18]
inactive: [1] 100% and 120% | [2] 110% and 133% | [3] 107% and 154% | [20] 95.5% and 99.5% | [4] 113% and 125% | [6] 64.1% and 166% | [7] 99.8% and 118% | [8] 103% and 101% | [9] 135% | [10] 120% | [11] 130% | [12] 116% and 269% | [13] 95.8% and 114% | [15] 99.9% and 103% | [16] 113% and 178% | [17] 98.5% and 109% | [19] 99.2% and 101%
101% (inactive) and -7.3% (active): [14]
